Test results: PubChem BioAssay (NCATS)
Records with an inconclusive call do not appear. Where a call stands in place of a potency, no number is given. Active and inactive are the calls of the source. Unless noted, calls follow the shape of the dose curve; as a rule, active = well fitted curve in the direction sought with a large enough effect in the repeat runs; inconclusive = weak or mixed curves; inactive = no such curve, though single readings can be large; an effect the other way counts as inactive or inconclusive. Where a SMILES comes first, the peptide text is derived from it. [ ]: non-standard residue; d: D form. pGlu = O=C1CC[C@@H](C(=O)O)N1

Tests used:
[1] = Primary qHTS for small molecule stabilizers of the endoplasmic reticulum resident proteome: Secreted ER Calcium Modulated Protein (SERCaMP) assay (AID 1508630; active = well fitted curve in the direction sought with a large enough effect; an effect the other way counts as inactive or inconclusive); details: SH-SY5Y GLuc-SERCaMP (Gaussia luciferase released on ER calcium loss) secretion, thapsigargin, luminescence; series mostly up to 38.4 µM
In short: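 GLuc-SERCaMP-expressing SH-SY5Y cells, pretreated 16 h with compound, are challenged with thapsigargin to empty ER calcium stores; after 4 h, coelenterazine is added directly to the medium and luminescence is imaged.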

[2] = A High-Content qHTS Against Drug Library for the Identification of Small Molecules that Inhibit DYT1 Early Onset Primary Dystonia-Associated Cell Pathology (AID 1645839; calls by dose curve); details: HEK293 Flp-In EGFP-delE TorsinA, punctate imaging, 48 h; series mostly up to 46.1 µM
In short: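 Readout: %pathology, the punctate EGFP-TorsinA distribution from imaging, as the primary channel and cell count as the toxicity counterscreen. HEK293 Flp-In cells expressing delE TorsinA were induced with tetracycline and treated with compound for 48 h.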

[3] = target: Cytochrome P450 2D6 (Homo sapiens) (UniProt P10635); test: Cytochrome P450 family 2 subfamily D member 6 (CYP2D6) small molecule antagonists: luciferase biochemical (cell-free) qHTS assay (AID 1645840); details: P450-Glo CYP2D6 enzyme, luciferin luminescence, 1 h; series mostly up to 57.4 µM; also: nearly all actives have a fitted effect of over 55% in size; also: potency is read from the fitted curve at half-maximal effect
Cytochrome P450 2D6 (Homo sapiens), sequence (P10635 whole entry, looked up): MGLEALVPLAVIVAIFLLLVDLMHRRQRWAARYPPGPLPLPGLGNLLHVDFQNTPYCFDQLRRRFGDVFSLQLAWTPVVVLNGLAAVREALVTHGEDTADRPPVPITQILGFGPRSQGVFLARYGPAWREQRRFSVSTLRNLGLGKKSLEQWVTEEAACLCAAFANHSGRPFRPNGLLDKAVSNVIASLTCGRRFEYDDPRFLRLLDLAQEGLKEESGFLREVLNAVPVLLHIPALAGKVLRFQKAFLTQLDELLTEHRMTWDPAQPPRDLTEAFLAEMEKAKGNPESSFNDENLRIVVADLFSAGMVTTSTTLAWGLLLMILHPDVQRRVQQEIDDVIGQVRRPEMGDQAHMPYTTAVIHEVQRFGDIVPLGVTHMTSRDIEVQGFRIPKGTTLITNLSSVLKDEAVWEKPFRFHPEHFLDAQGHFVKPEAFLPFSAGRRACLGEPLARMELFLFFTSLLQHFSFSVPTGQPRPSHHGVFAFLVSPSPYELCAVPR
In short: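 P450-Glo luminescent screen: recombinant CYP2D6 enzyme–proluciferin substrate mix preincubated with compound 10 min at room temperature, then NADPH regeneration added for 1 h at room temperature. Detection reagent added for 20 min; luciferin light read as relative luminescence units.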

[4] = target: Cytochrome P450 2C9 (Homo sapiens) (UniProt P11712); test: Cytochrome P450 family 2 subfamily C member 9 (CYP2C9) small molecule antagonists: luciferase biochemical (cell-free) qHTS assay (AID 1645842); details: P450-Glo CYP2C9 enzyme assay, luciferin luminescence; series mostly up to 57.4 µM; also: nearly all actives have a fitted effect of over 55% in size; also: potency is read from the fitted curve at half-maximal effect
Cytochrome P450 2C9 (Homo sapiens), sequence (P11712 whole entry, looked up): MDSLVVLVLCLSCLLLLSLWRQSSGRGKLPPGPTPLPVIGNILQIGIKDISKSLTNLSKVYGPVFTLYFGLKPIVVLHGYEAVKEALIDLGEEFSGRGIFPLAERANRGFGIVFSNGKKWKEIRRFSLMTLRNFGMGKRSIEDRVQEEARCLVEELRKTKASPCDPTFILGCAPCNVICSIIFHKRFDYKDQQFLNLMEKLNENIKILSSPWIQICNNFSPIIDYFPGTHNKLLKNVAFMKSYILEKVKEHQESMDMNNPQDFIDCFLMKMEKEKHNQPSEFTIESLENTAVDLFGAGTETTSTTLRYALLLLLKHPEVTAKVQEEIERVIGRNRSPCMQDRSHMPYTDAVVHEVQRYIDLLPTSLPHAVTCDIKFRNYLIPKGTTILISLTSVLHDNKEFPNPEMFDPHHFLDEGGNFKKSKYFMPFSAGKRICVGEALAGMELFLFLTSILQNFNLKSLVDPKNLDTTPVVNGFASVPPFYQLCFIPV
In short: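 Luminescence, after 20 min with luciferin detection reagent, reflected CYP2C9 turnover during a 1 h NADPH-driven reaction at 37C. Enzyme-substrate mix contained 0.4% bovine serum albumin and was preincubated with compound 10 min at room temperature.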

[5] = target: Cytochrome P450 3A4 (Homo sapiens) (UniProt P08684); test: Cytochrome P450 family 3 subfamily A member 4 (CYP3A4) small molecule antagonists: luciferase qHTS assay (AID 1645841); details: P450-Glo CYP3A4 enzyme assay, luciferin luminescence; series mostly up to 57.4 µM; also: nearly all actives have a fitted effect of over 45% in size; also: potency is read from the fitted curve at half-maximal effect
Cytochrome P450 3A4 (Homo sapiens), sequence (P08684 whole entry, looked up): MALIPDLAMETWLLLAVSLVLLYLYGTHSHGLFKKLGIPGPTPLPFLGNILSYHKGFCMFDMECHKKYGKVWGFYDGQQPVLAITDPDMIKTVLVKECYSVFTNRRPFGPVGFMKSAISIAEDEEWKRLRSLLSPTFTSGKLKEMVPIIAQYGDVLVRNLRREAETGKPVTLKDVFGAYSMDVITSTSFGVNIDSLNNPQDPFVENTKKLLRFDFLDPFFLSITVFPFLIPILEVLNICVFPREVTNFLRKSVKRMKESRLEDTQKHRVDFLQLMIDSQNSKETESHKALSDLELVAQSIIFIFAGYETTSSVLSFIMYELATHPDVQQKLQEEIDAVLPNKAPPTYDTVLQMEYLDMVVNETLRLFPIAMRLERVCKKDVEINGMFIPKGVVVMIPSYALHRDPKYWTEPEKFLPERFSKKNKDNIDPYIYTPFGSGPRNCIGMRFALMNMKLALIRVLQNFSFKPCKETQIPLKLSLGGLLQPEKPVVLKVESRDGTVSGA
In short: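 P450-Glo CYP3A4 enzyme with proluciferin substrate was preincubated with DMSO-dissolved compounds for 10 min at room temperature. NADPH regeneration solution started a 1 h reaction. Detection reagent stopped it, and luminescence was read after 20 min.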

SMILES	Potency [1]	Potency [2]	Potency [3]	Potency [4]	Potency [5]
CCNC(=O)[C@@H]1CCCN1C(=O)[C@H](CCCN=C(N)N)NC(=O)[C@H](CC(C)C)NC(=O)CNC(=O)[C@H](Cc1ccc(O)cc1)NC(=O)[C@H](CO)NC(=O)[C@H](Cc1c[nH]c2ccccc12)NC(=O)[C@H](Cc1cnc[nH]1)NC(=O)[C@@H]1CCC(=O)N1 ([pGlu]HWSYGLRP-NHEt)	inactive	inactive	inactive	inactive	
COc1ccc2c(c1)CCCC2=O	inactive	inactive	inactive	inactive	
COc1cc2nc(Cl)nc(N)c2cc1OC	inactive	inactive	inactive	inactive	
CN1Cc2cc(C(=O)N3CCC(C4CCNCC4)CC3)ccc2N[C@@H](CC(=O)O)C1=O	inactive	inactive	inactive	inactive	
CCOc1ccc(NS(=O)(=O)c2ccc(N)cc2)nn1	inactive	inactive	inactive	inactive	
CC(=O)c1cc2ccccc2s1	inactive	inactive	inactive	inactive	
Nc1ncnc2c1ncn2Cc1c(F)cccc1Cl	inactive	inactive	inactive	inactive	
O=C(O)c1cn(C2CC2)c2cc(Cl)c(F)cc2c1=O	inactive	inactive	inactive	inactive	
NS(=O)(=O)c1cc2c(cc1Cl)CN(C1CCCCC1)C2=O	inactive	inactive	inactive	inactive	
COc1cc(NS(=O)(=O)c2ccc(N)cc2)nc(C)n1	inactive	inactive	inactive	inactive	
CCOC(=O)O[C@]1(C(=O)OCCl)CC[C@H]2[C@@H]3CCC4=CC(=O)C=C[C@]4(C)[C@H]3[C@@H](O)C[C@@]21C	inactive	inactive	inactive	inactive	
O=C(c1ccco1)N1CCNCC1	inactive	inactive	inactive	inactive	
CCOC(=O)OCC/C(SC(=O)OCC)=C(\C)N(C=O)Cc1cnc(C)nc1N	inactive	inactive	2.16 µM (active)	inactive	
O=C1NC(c2ccccc2)(c2ccccc2)C(=O)N1COP(=O)(O)O	inactive	inactive	inactive	inactive	
O=C(CO)[C@@H](O)[C@H](O)[C@@H](O)CO	inactive	inactive	inactive	inactive	
CC(=O)OCC(=O)[C@@]1(O)[C@H](OC(C)=O)C[C@H]2[C@@H]3CCC4=CC(=O)C=C[C@]4(C)[C@@]3(F)[C@@H](O)C[C@@]21C	inactive	inactive	inactive	inactive	
Cc1cc(C(C)(C)C)c(O)c(C(C)(C)C)c1	inactive	inactive	inactive	inactive	
CC(C(=O)O)c1ccc(/C=C2\CCCCC2=O)cc1 (centres undefined)	inactive	inactive	inactive	inactive	
CCOC(=O)NNc1ccc(N(CC)CC(C)O)nn1 (centres undefined)	inactive	inactive	inactive	inactive	
C[C@@H]1C[C@H]2[C@@H]3CCC4=CC(=O)C=C[C@]4(C)[C@@]3(F)[C@@H](O)C[C@]2(C)[C@@]1(O)C(=O)COC(=O)c1ccncc1	inactive	inactive	1.23 µM (active)	2.45 µM (active)	
CN=C(N)NC(=O)Nc1c(C)cccc1C	inactive	inactive	inactive	inactive	
CCOC(=O)Cn1cccc1-c1nc(-c2ccc(OC)cc2)c(-c2ccc(OC)cc2)s1	inactive		inactive		
O=C1CC2(CCCC2)CC(=O)N1	inactive		inactive		
COc1ccccc1N1CCN(CC(O)COc2cc(OC)c(OC)c(OC)c2)CC1 (centres undefined)	inactive	inactive		inactive	
CCc1cc2cc(OC)c(OC)cc2c(Cc2ccccc2)n1	inactive	inactive		15.5 µM (active)	

SMILES	Potency [1]	Potency [2]	Potency [3]	Potency [4]	Potency [5]
CCC(CN)=C(c1ccccc1)c1ccccc1	inactive		3.63 µM (active)		
C=C(C)C(=O)OCC(O)CO (centres undefined)	inactive		inactive	inactive	
CCN(CC)CCN	inactive	inactive		inactive	
Cc1cc(OCCOCC[N+](C)(C)Cc2ccccc2)ccc1C(C)(C)CC(C)(C)C	inactive		7.76 µM (active)		
CC1(C)OC(=O)Nc2ccc(Br)cc21	inactive	inactive		inactive	
CCCCCN(CCCOC)C(=O)C(CCC(=O)O)NC(=O)c1ccc(Cl)c(Cl)c1 (centres undefined)	inactive		inactive	19.5 µM (active)	
CN1CC[C@H](c2c(O)cc(O)c3c(=O)cc(-c4ccccc4Cl)oc23)[C@H](O)C1	inactive		12.3 µM (active)	inactive	
CC(C)(C)c1nnc(NS(=O)(=O)c2ccccc2)s1	inactive		inactive		
CCCCCC1Nc2cc(C(F)(F)F)c(S(N)(=O)=O)cc2S(=O)(=O)N1 (centres undefined)	inactive		3.89 µM (active)	1.95 µM (active)	inactive
O=C(CCCCC(=O)Nc1c(I)cc(I)c(C(=O)O)c1I)Nc1c(I)cc(I)c(C(=O)O)c1I	inactive	inactive		inactive	
CCC(=O)Oc1ccc2c(c1)CC[C@@H]1[C@@H]2CC[C@@]2(C)[C@H]1C[C@@H](OC(=O)CC)[C@@H]2OC(=O)CC	inactive	inactive		8.71 µM (active)	
CCC[C@H](N[C@@H](C)C(=O)N1[C@H](C(=O)O)C[C@@H]2CCCC[C@@H]21)C(=O)OCC	inactive	inactive		inactive	
CC(=O)Nc1ccc(S(=O)(=O)Nc2cc(C)on2)cc1	inactive	inactive		inactive	
C[N+](C)(CCOc1ccccc1)Cc1cccs1	inactive		0.123 µM (active)	inactive	
CCCCCCCCCCCCCCCCCCNC(=O)OC1CCN(C(=O)OC[C@H](COC(=O)N(Cc2cccc[n+]2CC)C(=O)c2ccccc2OC)OC)CC1	inactive		17.4 µM (active)		
CC(CCc1ccc2c(c1)OCO2)NN (centres undefined)	inactive	inactive		15.5 µM (active)	
O=C(Nc1ccc(S(=O)(=O)N2CCOCC2)cc1)c1cc(Cl)ccc1NS(=O)(=O)c1ccc(Cl)s1	inactive		15.5 µM (active)	0.0436 µM (active)	
CCCCCOc1ccccc1/C(=C\SC)n1ccnc1	inactive		0.977 µM (active)	3.89 µM (active)	
Cc1sccc1Br	inactive		inactive	inactive	
CCOC(=O)c1ccc(NC(=O)CN2CCCCC2)cc1	inactive	inactive		inactive	
Cc1cc(=O)oc2cc(O[C@@H]3SC[C@@H](O)[C@H](O)[C@H]3O)ccc12	inactive		inactive	inactive	
CC(C)NC(=O)c1ccc(C=O)cc1	inactive	inactive		inactive	
CC(C)(C)CC(=O)OCC(=O)[C@@]1(O)CC[C@H]2[C@@H]3CCC4=CC(=O)C=C[C@]4(C)[C@H]3[C@@H](O)C[C@@]21C	inactive	inactive		11 µM (active)	
CC[C@@H]([C@H](C)O)n1ncn(-c2ccc(N3CCN(c4ccc(OC[C@@H]5CO[C@@](Cn6cncn6)(c6ccc(F)cc6F)C5)cc4)CC3)cc2)c1=O	inactive		inactive		
CCCCCOc1ccc(C2SC(=O)NC2=O)cc1OCC (centres undefined)	inactive		inactive		

SMILES	Potency [1]	Potency [2]	Potency [3]	Potency [4]	Potency [5]
COc1ccccc1OCC1CNC(=O)O1 (centres undefined)	inactive		inactive	inactive	
Cc1c(N)cccc1C(F)(F)F	inactive	inactive		inactive	
CCN(CC)C(=O)C1CN2CCc3cc(OC)c(OC)cc3C2CC1OC(C)=O (centres undefined)	inactive	inactive		inactive	
Nc1ccc2cc3ccc(N)cc3nc2c1	inactive		inactive	inactive	4.36 µM (active)
OCCc1ccccc1	inactive	inactive		inactive	
CC(=O)[C@H]1CC[C@H]2[C@@H]3C=CC4=CC(=O)CC[C@@]4(C)[C@@H]3CC[C@]12C	inactive		15.5 µM (active)		
C[C@@]12CCC[C@H]1[C@@H]1CC[C@H]3C[C@@H](O)CC[C@]3(C)[C@H]1CC2	inactive	inactive		22.9 µM (active)	
CN(C)[C@@H]1C(=O)C(C(N)=O)=C(O)[C@@]2(O)C(=O)C3=C(O)c4c(O)cccc4C[C@H]3C[C@@H]12				inactive	
CCOC(=O)c1ccc(OCCN2C[C@H](O)[C@@H](O)[C@H](O)[C@H]2CO)cc1				inactive	
O=P(O)(O)OCC(O)CO (centres undefined)		inactive	inactive	inactive	
C#Cc1ccc(-c2ccccc2F)cc1		inactive	15.1 µM (active)	12 µM (active)	
CC1CC(=O)NN=C1c1ccc(NCC(C)(C)NCC(O)COc2cc(Cl)ccc2C#N)cc1 (centres undefined)		inactive	0.871 µM (active)	0.977 µM (active)	
C/C(=N\O)[C@@H](C)NCC(C)(C)CN[C@H](C)/C(C)=N/O		inactive	inactive	inactive	
CN(C)CCCOC1(Cc2ccccc2)CCCCCC1		inactive	2.19 µM (active)	inactive	
Cc1oc(=O)oc1COC(=O)[C@@H]1N2C(=O)[C@@H](NC(=O)[C@H](N)c3ccccc3)[C@H]2SC1(C)C		inactive	inactive	inactive	
CCN1CCN(C(=O)N[C@@H](C(=O)N[C@@H]2C(=O)N3[C@@H]2SC(C)(C)[C@H]3C(=O)O)c2ccccc2)C(=O)C1=O		inactive	inactive	inactive	
O=C1CC[C@H](C(=O)N2CCCCC2)N1		inactive	inactive	inactive	
Cc1coc2ccccc2c1=O		inactive	inactive	inactive	
O=C(Oc1ccccc1)c1cccc(C(=O)Oc2ccccc2)c1		inactive	30.7 µM (active)	6.48 µM (active)	
COC(=O)CCCCC(CCSS/C(CCO)=C(\C)N(C=O)Cc1cnc(C)nc1N)SC(C)=O (centres undefined)		inactive	inactive	inactive	
O=C(O)CCCC[C@@H]1SC[C@@H]2NC(=O)N[C@@H]21		inactive	inactive	inactive	
O=C(O)c1ccc(OCCN2CCCCC2)cc1		inactive	inactive	inactive	
CC(C)C[C@H](NC(=O)CNC(=O)[C@H](Cc1ccc(O)cc1)NC(=O)[C@H](CO)NC(=O)[C@H](Cc1c[nH]c2ccccc12)NC(=O)[C@H](Cc1cnc[nH]1)NC(=O)[C@@H]1CCC(=O)N1)C(=O)N[C@@H](CCCN=C(N)N)C(=O)N1CCC[C@H]1C(=O)NCC(N)=O (stereo in doubt)		inactive	inactive	inactive	
